Screening data (PubChem BioAssay)
MITF primary: blocks human microphthalmia-associated transcription factor; O75030; AlphaScreen MITF homodimerization, bead proximity signal; inhibition, % at 2.6 µM; 650,000 compounds, 0.91% hits; in the data active = inhibition above about 50%
TEAD-YAP block: TEAD-YAP interaction inhibition; inhibition, % at 9.12 µM; AID 1259422; HEK-TIYL cells, TEAD-Gal4/YAP UAS-luciferase luminescence; 640,000 compounds, 1.4% hits; in the data active = inhibition above about 32%
GPR151 activ: activates the human receptor GPR151 | 650,000 compounds, 1% hits | PathHunter beta-arrestin GPR151 cells, luminescence | activation, % at 11.2 µM | Q8TDV0; in the data active = activation above about 4.9%
Target sequence (Q8TDV0 whole entry, looked up): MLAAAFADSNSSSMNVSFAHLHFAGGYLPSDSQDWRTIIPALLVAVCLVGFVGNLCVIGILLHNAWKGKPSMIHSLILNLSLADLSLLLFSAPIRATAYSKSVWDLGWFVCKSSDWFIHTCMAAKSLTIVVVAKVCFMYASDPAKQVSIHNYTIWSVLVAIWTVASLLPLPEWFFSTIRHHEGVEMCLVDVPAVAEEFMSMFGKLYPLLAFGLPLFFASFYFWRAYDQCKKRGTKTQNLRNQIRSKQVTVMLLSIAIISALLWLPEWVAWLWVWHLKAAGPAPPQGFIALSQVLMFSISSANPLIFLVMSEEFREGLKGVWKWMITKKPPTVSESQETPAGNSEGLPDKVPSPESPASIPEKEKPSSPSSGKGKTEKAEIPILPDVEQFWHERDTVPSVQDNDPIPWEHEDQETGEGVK
FBW7 act: activators of human E3 ligase FBW7 | normalized activity (activation), % at 26.1 µM | Q969H0 | 650,000 compounds, 0.13% hits | AlphaScreen FBW7–phospho-cyclin E peptide binding, activator screen | AID 1259310; in the data active = normalized activity above about 1.9%;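 note: purified mutant Fbw7 with reduced substrate affinity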
MITF confirm: human MITF inhibition, confirmation; shares compounds with MITF primary; AlphaScreen MITF homodimerization, biotin/His-MITF beads; inhibition, % at 2.6 µM; 4,700 compounds, 16% hits;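 active = inhibition above a cutoff derived from the DMSO control wells, cut at about 28% in these data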;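 note: inhibitors lower the bead chemiluminescence by keeping MITF from dimerizing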
AlphaScreen DR: optically interferes with AlphaScreen signal in dose response; shares compounds with MITF primary; AlphaScreen optical interference counterscreen, cell-free; IC50, µM; 480 compounds, 6% hits; call rule not given here
AlphaScreen intf2: AlphaScreen optical interference, counter-screen. shares compounds with MITF primary. LysRS AlphaScreen counterscreen, signal interference, triplicate. inhibition, % at 2.6 µM. 4,700 compounds, 7.6% hits;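 active = inhibition above a cutoff derived from the DMSO control wells, cut at about 30% in these data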
Of the large screens only hits and unclear results are named; the others gave an inactive call (follow-up assays come after a bar, where shown). Hits are enriched below; roughly 3.4% of the tested compounds scored in any of these assays.

Nc1nonc1C(=O)N/N=C\c1cc([N+](=O)[O-])c(Cl)cc1Cl	MITF primary 67.2 | MITF confirm inactive | AlphaScreen intf2 inactive
CCN(CC)C(=O)C1CCCN(Cc2cccc(OC)c2)C1 (stereo not given)	MITF primary 56.1 | MITF confirm inactive | AlphaScreen intf2 inactive
COc1ccc(C2/C(=C(\O)c3ccc(S(=O)(=O)N(C)C)cc3)C(=O)C(=O)N2CCN(C)C)cc1OC (stereo not given)	none
O=S(=O)(c1ccccc1C(F)(F)F)N1CCC(c2nc3ccccc3[nH]2)CC1	MITF primary 73 | MITF confirm 78 | AlphaScreen DR inactive | AlphaScreen intf2 inactive
COc1cc(CN2CCN(C(=O)c3cc(OC)c(OC)c(OC)c3)CC2)cc(OC)c1	MITF primary 55.2 | MITF confirm inactive | AlphaScreen intf2 inactive
CC(=O)C1=C(C)NC(=S)NC1c1ccccc1F (stereo not given)	none
COc1ccc(CN2CCN(Cc3ccc(OC)cc3OC)CC2)cc1	MITF primary 65 | MITF confirm inactive | AlphaScreen intf2 inactive
O=C(COC(=O)c1ccccc1Cl)Nc1ccccc1N1CCOCC1	none
Cc1ccc2cc(CN(CCO)C(=O)c3ccc(Cl)cc3)c(=O)[nH]c2c1	MITF primary 54 | MITF confirm inactive | AlphaScreen intf2 inactive
N#CCSc1nnnn1-c1ccc(F)cc1	none
O=C(CN1CCN(Cc2ccccc2)CC1)N1CCCc2ccccc21	MITF primary 72.0 | MITF confirm inactive | AlphaScreen intf2 inactive
CCOC(=O)CS(=O)(=O)c1ccc(C(=O)N2CCN(c3cc(C)ccc3C)CC2)cc1[N+](=O)[O-]	none
CCSc1ccccc1C(=O)NCc1ccc2c(c1)OCO2	MITF primary 75 | MITF confirm inactive | AlphaScreen intf2 inactive
CCOc1ccc(C2=CC(=O)N(Nc3ccc([N+](=O)[O-])cc3[N+](=O)[O-])C(C)O2)cc1 (stereo not given)	none
O=C(N/N=C/c1cc(O)ccc1Br)c1cccnc1	MITF primary 59, TEAD-YAP block 66 | MITF confirm 88 | AlphaScreen intf2 100
O=C(NC1CCCCC1)C1CCC(=O)N1CCc1ccccc1 (stereo not given)	none
C1=CC2CC1CC2CN1CCN(CCCc2ccccc2)CC1 (stereo not given)	MITF primary 70 | MITF confirm inactive | AlphaScreen intf2 inactive
O=C(c1ccncc1)N1C2C=CC(C2)C1(C(F)(F)F)C(F)(F)F (stereo not given)	MITF primary 68.2 | MITF confirm 59.3 | AlphaScreen DR inactive | AlphaScreen intf2 inactive
Cc1cc2c(cc1C)C(C1=C(O)CC(C)(C)CC1=O)=NC(C)(C)C2	none
CC(=O)n1c2c(c3ccccc31)OC(N)=C(C#N)C2c1cccc([N+](=O)[O-])c1 (stereo not given)	MITF primary 58 | MITF confirm inactive | AlphaScreen intf2 inactive
CC(=O)CC(=O)c1cc2c(=O)oc(C)cc2oc1=O	none
Cc1cc(NC(=O)c2ccc(Br)cc2)ccc1O	MITF primary 75, TEAD-YAP block 80 | MITF confirm inactive | AlphaScreen intf2 inactive
CC1(C)CC(=O)c2cn(-c3ccc(Cl)cc3)c(=N)c(C#N)c2C1	MITF primary 54.8 | MITF confirm inactive | AlphaScreen intf2 inactive
Cc1cc(S(=O)(=O)N2CCN(Cc3ccc(Cl)cc3)CC2)ccc1-n1cnnn1	MITF primary 60 | MITF confirm inactive | AlphaScreen intf2 inactive
Cn1c(SCc2ccccc2)nnc1C1CCCN(Cc2ccccn2)C1 (stereo not given)	MITF primary 61 | MITF confirm 36 | AlphaScreen intf2 93
COc1ccccc1OCC(=O)Nc1nc(CN2CCc3ccccc3C2)cs1	none
S=C(Nc1ccc(N2CCOCC2)cc1)NC1CCCC1	none
Cc1cc2ncn(CCC(=O)NC3CCCC3)c2cc1C	none
O=C(NCc1cccnc1)c1cccc(-c2cccs2)c1	MITF primary 55 | MITF confirm 45 | AlphaScreen DR inactive | AlphaScreen intf2 inactive
Cc1nonc1CNC(=O)c1c(CC2CCCC2)n(CCN(C)C)c(C)cc1=O	none
COc1ccc(CCN(C)C2CCCN(C(=O)CN3CCCC3=O)C2)cc1OC (stereo not given)	none
CC(C)(C)c1ccc(C(=O)Nc2cccc(NC(=O)c3cc([N+](=O)[O-])ccc3Br)c2)cc1	none
CCOC(=O)c1cnc(-n2[nH]c(C)c(CCO)c2=O)[nH]c1=O	MITF primary 86 | MITF confirm inactive | AlphaScreen intf2 65
CC(=O)Nc1ccc(Nc2ncnc3c2nc(-c2csc4ccccc24)n3C(C)C)cc1	none
Cc1cc(NC(=O)CSc2nc3ccccc3c(=O)n2CCC(=O)N2CCN(c3ccccc3)CC2)n[nH]1	none
Nc1c(Cl)ncnc1N1CCOCC1	none
CN(C)CCOc1ccc2ccccc2c1	MITF primary 75.9 | MITF confirm inactive | AlphaScreen intf2 inactive
COc1ccc(CN2CCN(Cc3ccc4c(c3)OCO4)CC2)c(OC)c1OC	MITF primary 79 | MITF confirm inactive | AlphaScreen intf2 inactive
Cc1cc(OCC(=O)Nc2ccc(C(=O)OC3CCCCC3)cc2)ccc1Br	none
N#[N+]c1c([O-])cc(S(=O)(=O)O)c2ccccc12	none
COc1cc(OC)c(OC)cc1CN1CCN(C(=O)c2ccncc2)CC1	MITF primary 56 | MITF confirm inactive | AlphaScreen intf2 inactive
c1ccc(-c2cc(N3CCOCC3)nc(-c3ccccn3)n2)cc1	MITF primary 77 | MITF confirm inactive | AlphaScreen intf2 inactive
COc1cccc(/C=N/NC(=O)COc2ccccc2)c1O	none
CCCCc1nc(SCc2cccnc2)c2c(=O)n(C)c(=O)n(C)c2n1	none
CSc1ccc(Cc2nnc(NC(=O)C34CC5CC(CC(C5)C3)C4)o2)cc1	MITF primary 52.4 | MITF confirm inactive | AlphaScreen intf2 inactive
O=C(CCl)N(CC1CCCO1)C1CCS(=O)(=O)C1 (stereo not given)	none
CCCCCOC(=O)C1=C(C)NC2=C(C(=O)CCC2)C1c1ccccc1OC (stereo not given)	none
Nc1ccc2oc(-c3cccc(Br)c3)nc2c1	none
COc1cc(-c2nc(Nc3cc(Sc4ccc(F)cc4)cc([N+](=O)[O-])c3)c3ccccc3n2)cc(OC)c1OC	none
NC(=O)Cc1nonc1NCNc1nonc1CC(N)=O	none
CCc1cc2c(=O)c(-c3ccccc3)c(C(F)(F)F)oc2cc1OC	none
CCOC(=O)N1CCN(C(c2ccccn2)c2c(C)[nH]c3ccccc23)CC1 (stereo not given)	none
COc1ccc(CCNc2nc(Nc3nccc4ccccc34)ncc2C)cc1	none
COc1ccc(CN2CCC(C(=O)NC(C)c3ccccc3)CC2)c(OC)c1 (stereo not given)	MITF primary 51 | MITF confirm inactive | AlphaScreen intf2 inactive
CCC1CCCCN1C(=O)Cn1nc(C)n2c(cc3ccsc32)c1=O (stereo not given)	MITF primary 61 | MITF confirm inactive | AlphaScreen intf2 inactive
COc1ccc(CN2CCN(C(=O)c3cccnc3)CC2)cc1	MITF primary 52 | MITF confirm inactive | AlphaScreen intf2 inactive
COc1cc(C(=O)N2CCN(Cc3ccc(Br)cc3)CC2)cc(OC)c1OC	MITF primary 54.5 | MITF confirm inactive | AlphaScreen intf2 inactive
CC(=O)c1cccc(-c2ccc(/C=C3\C(=O)NC(=O)C(C#N)=C3C)o2)c1	none
O=C(C1CCCN(Cc2ccccc2F)C1)N1CCCCC1 (stereo not given)	MITF primary 69 | MITF confirm inactive | AlphaScreen intf2 inactive
